Source: PubChem BioAssay
ANO1 block: blocks the mouse calcium-activated chloride channel TMEM16A. HEK293 TMEM16A/YFP iodide influx fluorescence, ionomycin. normalized B-score (activity score, 25-100; higher = stronger inhibition) at 10 µM. 310,000 tested, 1.2% active. Q8BHY3;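 active = ratio plate-corrected score three or more library SD toward inhibition, starting fluorescence score within five deviations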;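 note: score derived from kinetic fluorescence span divided by baseline fluorescence per well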
CHT PAM: human CHT allosteric activation; B-score at 10 µM; AID 488977; CHT-expressing cells, membrane potential dye, choline EC20; active compounds read high; LV-AA mutant CHT in HEK293 cells; 310,000 tested, 0.49% active;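 active = initial fluorescence not abnormally high and integrated response B-score, plate-corrected, over 3 SD above library mean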
CHT inh: inhibits the human high affinity choline transporter; Q9GZV3; CHT-expressing cells, membrane potential dye, choline response; active compounds read low; B-score at 10 µM; 310,000 tested, 0.86% active;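 active = B-score over 3 SD under the library average, and starting fluorescence ratio not unusually high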;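 note: choline stimulus applied at its EC90 after an EC20 pre-addition; B-score computed on integrated fluorescence ratio after choline addition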
Kir21 inh: blocks the mouse Kir2.1 inward-rectifier potassium channel | P35561 | HEK293-Kir2.1, FluxOR thallium flux fluorescence; active compounds read low | B-score at 10 µM | 310,000 tested, 0.85% active;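 active = fluorescence ratio B-score at or below minus 3 SD of library scores, with starting-brightness B-score within 2 SD, cut at about -4.2 in these data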;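 note: channel flux triggered by added potassium and thallium sulfate stimulus; B-score of peak minus minimum fluorescence over baseline after thallium stimulus; more negative B-score means stronger Kir2.1 block with less thallium influx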
TMEM16A act: activates or potentiates the mouse TMEM16A chloride channel | HEK293 TMEM16A/YFP-H148Q/I152L, iodide quench fluorescence; active compounds read low | B-score at 10 µM | 340,000 tested, 0.3% active | Q8BHY3 | AID 623877;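 active = fluorescence-ratio B-score plate-corrected deviation score at least 3 library SD below zero, with starting fluorescence score within 5 deviations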;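 note: channel opened by trigger with iodide after compound preincubation; score built on the fluorescence ratio of max minus min over baseline; more negative score means more quench and so TMEM16A activation or potentiation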
Rce1 inh: inhibitors of yeast Ras-converting enzyme; yeast membranes, quenched prenylated peptide cleavage fluorescence; AID 2563; calls only; 290,000 tested, 0.27% active;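 active = fall in fluorescence gain of 50% or more versus controls, with final raw signal at or below 3038400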
Target sequence (Q03530 whole entry, looked up): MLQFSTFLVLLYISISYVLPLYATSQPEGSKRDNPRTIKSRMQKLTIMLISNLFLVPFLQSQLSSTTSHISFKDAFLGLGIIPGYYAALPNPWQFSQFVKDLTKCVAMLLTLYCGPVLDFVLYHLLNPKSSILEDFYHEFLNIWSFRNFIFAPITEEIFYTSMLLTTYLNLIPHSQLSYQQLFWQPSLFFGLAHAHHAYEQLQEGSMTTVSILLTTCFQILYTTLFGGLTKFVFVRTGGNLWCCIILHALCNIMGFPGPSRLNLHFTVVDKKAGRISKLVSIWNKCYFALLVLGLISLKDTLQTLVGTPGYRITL
CHT act confirm: human CHT activation, confirmatory screen. shares compounds with CHT PAM. CHT-expressing cells, membrane potential dye fluorescence (FDSS); % of choline EC20–EC90 response window; HEK293 expressing CHT LV-AA mutant; choline added at its EC20. activation, % at 10 µM. 2,500 tested, 91% active. AID 504833;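 active = primary screen active, with duplicate mean activation above negative control mean plus 3 SD, cut at about 11% in these data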
HEK293 MP dye: CHT activator counter-screen hit in parental HEK293 cells. shares compounds with CHT PAM. membrane potential dye fluorescence (FDSS); measured after EC20 choline addition. ratio readout change at 10 µM, hits read low. 2,500 tested, 62% active;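 active = duplicate-averaged ratio beyond 3 SD from buffer wells, up or down, though filed actives are nearly all decreases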
A number is an active result; – = inactive; · = not tested or not shown; ! = repeats disagree. Compounds with a hit are over-represented: about 3.2% of the library has one in this group of screens.

SMILES	ANO1 block	CHT PAM	CHT inh	Kir21 inh	TMEM16A act	Rce1 inh	CHT act confirm	HEK293 MP dye
Cc1ccc2nc(N3CC(C)OC(C)C3)nc(-c3ccccc3)c2c1 (configuration not stated)	–	–	–	–	–	–	·	·
CCOc1ccc(C(C)=O)cc1CSC(=N)N	–	–	–	–	–	–	12.6	-45.4
COC(=O)c1cc2c(=O)n3ccccc3nc2n(Cc2cccnc2)c1=N	–	6.8	–	–	·	–	40	-55
CCC(=O)N1CCN(c2cc(N3CCN(C)CC3)c(F)cc2[N+](=O)[O-])CC1	–	8	–	–	–	–	57	-58
Cc1ccc(C(=O)N2CCCCC2C(=O)O)cc1S(=O)(=O)N1CCCCC1 (configuration not stated)	·	·	·	·	–	·	·	·
COc1ccc(NC(=O)C(=O)NNC(=O)c2cccs2)c(OC)c1	–	7.22	–	–	–	–	69.1	-46.8
Cc1nc(N(C)Cc2ccccc2)c2c(C)c(C)sc2n1	–	–	–	–	–	·	26	–
Cc1cccc[n+]1CCCCCCCCCC[n+]1ccccc1C	–	–	–	–	–	–	·	·
COc1ccc(NC(=O)CN(C)C(=O)c2ccc3c(c2)S(=O)(=O)N=C2CCCCCN23)cc1	–	–	–	–	–	–	·	·
CC(C)(C)C(=O)COC(=O)c1ccc(N)c([N+](=O)[O-])c1	–	–	–	–	–	–	·	·
COc1ccc(/C=N/NC(=O)C2C(C=C(Cl)Cl)C2(C)C)c(OC)c1 (configuration not stated)	–	–	–	–	–	–	·	·
Cc1ccc(OC(=O)CCC(=O)Nc2ccc(C)c(C)c2)cc1	–	–	–	–	–	–	·	·
Cc1cc(C[n+]2ncsc2N)c2ncccc2c1	–	–	–	–	–	–	73	-23
O=C(NCc1ccc(F)cc1)c1cc(C(=O)C2CC2)c[nH]1	–	–	–	–	–	–	·	·
CC[n+]1ccc(C[n+]2ccccc2)c2ccccc21	–	11	–	·	–	·	85	-87
Cc1cccc2cc3c(N)c(C(=O)N4CCc5ccccc54)sc3nc12	–	–	–	–	–	–	26	–
COc1ccc(/C=C(\NC(=O)c2ccccc2)C(=O)OCC2CCCN3CCCCC23)cc1OC (configuration not stated)	–	–	–	–	–	–	·	·
Cn1c(=O)c2c(nc(SCCN3CCCCC3)n2C)n(C)c1=O	–	–	–	–	–	–	56	-72
CCc1ccc(CN(C)C(=O)CCc2nc3ccccc3n(-c3ccc(OC)cc3)c2=O)cc1	100	–	–	–	–	–	26	–
Cc1ccn2c(Nc3ccc4c(c3)OCO4)c(-c3ccccn3)nc2c1	–	6.3	–	–	–	–	51	–
COc1cccc(NS(=O)(=O)c2c(C)cc(C)cc2C)c1	–	–	–	–	–	–	·	·
CCN(C(=O)COC(=O)/C=C/c1c(C)nn(-c2ccccc2)c1C)c1c(N)n(Cc2ccccc2)c(=O)[nH]c1=O	·	·	·	·	–	·	·	·
CC1(C)O[C@@H](CC(=O)O)[C@]23CO[C@H](C(=O)[C@]4(C)C2CC[C@@]2(C)[C@H](c5ccoc5)OC(=O)C5O[C@]524)[C@@H]13 (some centres not stated)	·	·	·	·	–	·	·	·
Cc1cccc(C)c1NC(=S)NNc1ncc(C(F)(F)F)cc1Cl	–	–	–	–	–	–	·	·
COc1ccc(CNc2nc3ccccc3n2CCN2CCCCC2)cc1	–	–	–	–	–	–	26	-21
SMILES	ANO1 block	CHT PAM	CHT inh	Kir21 inh	TMEM16A act	Rce1 inh	CHT act confirm	HEK293 MP dye
Cc1cccc(N=Cc2[nH]c3ccc(Br)c(Cl)c3c2O)c1	–	–	–	·	–	·	12	–
COc1ccccc1N1CCN(C(=O)CN2C(=O)c3ccccc3S2(=O)=O)CC1	–	–	–	–	–	–	·	·
COc1ccc(C(=O)COC(=O)Cn2cnc3ccccc3c2=O)c(OC)c1	–	–	–	–	–	–	·	·
CC1(C)Cc2c(C#N)c(N3CCCC3)nc(-c3ccco3)c2CO1	–	–	–	–	–	–	·	·
CC(=O)N1CCN(S(=O)(=O)c2cccc(C(=O)OCc3ccc(C(C)(C)C)cc3)c2)CC1	·	·	·	·	–	·	·	·
Cc1ccc2nc(N3CCN(c4ccccc4)CC3)c(C=O)c(=O)n2c1	–	–	–	–	–	–	·	·
O=C(CCc1ccccc1)NNC(=O)COc1ccc([N+](=O)[O-])cc1	–	–	–	–	–	–	·	·
CCN(CC)C(=O)Cn1cc(SCC(=O)NC2CCCC2)c2ccccc21	–	–	–	–	–	–	·	·
CC(C)(C)NC(=O)Cn1nnc(-c2ccc(OCc3c(F)cccc3Cl)cc2)n1	–	–	–	–	–	–	·	·
CCOC(=O)c1cn(CC)c2cc(Cl)c([N+](=O)[O-])cc2c1=O	–	7.5	–	–	–	–	46	-49
CCN1CCN(C(=S)Nc2ccc3nc(N4CCN(C)CC4)cc(C)c3c2)CC1	–	6.9	–	–	–	–	41	-34
C=CCNCCOc1ccccc1-c1ccccc1	–	–	–	–	–	–	·	·
CCCCN(CC)CCNC(=S)Nc1ccc2nc(N3CCN(C)CC3)cc(C)c2c1	–	–	–	–	–	–	34.8	–
CC(=O)c1cccc(N(C(=O)CNC(=O)c2ccco2)C(C(=O)NCC2CCCO2)c2ccccc2)c1 (configuration not stated)	–	–	–	–	–	–	·	·
Cc1cccc2cc(-c3ccccc3)c(-c3ccccc3)c[n+]12	–	–	–	–	–	–	56	-53
Cc1ccc(C)c(S(=O)(=O)N2CCN(CC(=O)NC(C)c3ccccc3)CC2)c1 (configuration not stated)	·	·	·	·	–	·	·	·
CCOc1ccc(Cl)cc1S(=O)(=O)N1CCCC1	–	–	–	–	–	–	·	·
Cc1cc(C[n+]2cc(Cl)ccc2N)c2ncccc2c1	–	16	–	–	–	–	46	-39
CN1CCN(c2ccccc2NC(=O)c2ccc(OCc3ccccc3)cc2)CC1	–	–	–	·	–	·	27	-33
CCN1CCN(C(=S)Nc2ccc3nc(N4CCN(CC)CC4)cc(C)c3c2)CC1	–	–	–	–	–	–	27	-37
Cc1ccc(S(=O)(=O)Nc2cnn(-c3ccccc3)c(=O)c2Cl)cc1	–	–	–	–	–	–	·	·
Nc1ccc(C(=O)OCc2ccncc2)cc1[N+](=O)[O-]	–	–	–	–	–	–	35	-31
CCOc1ccccc1/C=C(/NC(=O)c1ccccc1)C(=O)N(CC)CC	–	–	–	–	–	–	·	·
Cc1ccccc1NS(=O)(=O)c1cc2c3c(c1)C(C)C(=O)N3CCC2 (configuration not stated)	–	–	–	–	–	–	·	·
Cc1cccn2c(=O)c(C=O)c(N3CCN(C)CC3)nc12	–	7.1	–	–	–	–	71	-66
CC(C)(C)n1nnnc1SCC(=O)Nc1nn(-c2ccccc2)nc1C(N)=O	–	–	–	–	–	–	·	·
